A selection: hits, their analogues and other compounds. The true share with any hit is near 0.4%.
FMDV RLuc – shows antiviral activity in FMDV Renilla assay | FMDV replicon cells, Renilla luciferase signal | Potency, µM (doses to about 57.5 µM), actives largely listed as inhibitors | 120,000 compounds, 0.32% hits; also: nearly all actives have a fitted effect of over 55% in size
FMDV antiviral – shows antiviral activity against foot and mouth disease virus; Potency, µM (titrated, usually from 57.5 µM), actives largely listed as inhibitors; 120,000 compounds, 0.23% hits; FMDV antiviral cell assay, firefly luciferase signal; also: nearly all actives have a fitted effect of over 60% in size
Large screens that a line does not name were inactive; ! = not confirmed by another sample. Calls follow the shape of the full dose curve.

C[C@H]1O[C@@H](O[C@H]2CC[C@@]3(C)[C@H](CC[C@@H]4[C@@H]3C[C@@H](O)[C@]3(C)[C@@H](C5=CC(=O)OC5)CC[C@]43O)C2)C[C@H](O)[C@@H]1O[C@H]1C[C@H](O)[C@H](O[C@H]2C[C@H](O)[C@H](O[C@@H]3O[C@H](CO)[C@@H](O)[C@H](O)[C@H]3O)[C@@H](C)O2)[C@@H](C)O1	none
COc1cccc(-c2csc(-c3cc4cccc(OC)c4oc3=O)n2)c1	none
COc1cc(C2C3=C(CCCC3=O)Nc3nc(SCc4ccccc4)[nH]c(=O)c32)cc(OC)c1O (configuration not stated)	none
CN(Cc1ccccc1)Cc1nc2c(c(=O)n(C)c(=O)n2C)n1CCc1ccccc1	none
COc1ccc2c(c1)c(C(C)=O)c(C)n2CCc1ccc(OC)c(OC)c1	none
COc1ccc(C(=O)Nc2cnc3c(cnn3C(C)C)c2)cc1S(=O)(=O)N1CCCC1	FMDV RLuc inconclusive, FMDV antiviral 32µM
CCOC(=O)C1CCCN(C(=O)c2cc3c(Cl)nc4ccccc4c3s2)C1 (configuration not stated)	FMDV antiviral 6.3µM
CCOC(=O)c1ccc(S(=O)(=O)N2CCCC2c2cccn2C)cc1 (configuration not stated)	none
COc1ccc2nc(-c3ccc4c(c3)OCO4)cc(C(=O)O)c2c1	none
COc1cc(CN(C(=O)COc2ccc(Br)cc2)c2ccccn2)cc(OC)c1OC	FMDV RLuc 22µM
COc1ccc(-c2cc(Nc3ccccc3)nc(C)n2)cc1	none
Cc1ccc(NCc2nc3ccccc3n2CCOc2ccccc2C)cc1	none
CCOc1ccc(OC(=O)c2c(-c3ccccc3Cl)noc2C)cc1	FMDV RLuc inconclusive, FMDV antiviral 28µM
COc1cc(OC)cc(-c2cc3nc(C)c(CCC(=O)NCc4ccccc4)c(C)n3n2)c1	FMDV antiviral inconclusive
COc1cccc(C2C3=C(CC(C)(C)CC3=O)Nc3cc4c(cc32)OCO4)c1OC (configuration not stated)	none
COc1ccccc1-c1cc2nc(C)c(CCC(=O)Nc3cc(C)ccc3C)c(C)n2n1	FMDV antiviral 35µM
COc1cc(C2CC(=O)c3c([nH]c(C(=O)OC4CCCC4)c3C)C2)cc(OC)c1OC (configuration not stated)	FMDV RLuc 8.9µM, FMDV antiviral inconclusive
CC(NC(=O)c1occc1-c1ccccc1)c1ccco1 (configuration not stated)	none
Clc1ccc(-c2csc3ncnc(Sc4nnc(C5CC5)o4)c23)cc1	FMDV RLuc 20µM, FMDV antiviral 25µM
CC(=O)N1CCN(Cc2csc(-c3ccc(C(F)(F)F)cc3)n2)CC1	FMDV RLuc 13µM, FMDV antiviral 20µM
Cc1nc2sccn2c1-c1csc(Nc2cccc(Cl)c2C)n1	FMDV RLuc 35µM, FMDV antiviral inconclusive
CCCCCOc1ccc(C(=O)O)cc1	none
CCOC(=O)c1ccc(NCc2ccnc(N3CCOCC3)c2)nc1	FMDV RLuc 28µM, FMDV antiviral inconclusive
CCCCCn1c(=N)n(CC(O)COc2cccc(C)c2)c2ccccc21 (configuration not stated)	FMDV RLuc 25µM, FMDV antiviral inconclusive
CCNC(=O)N1CCN(CCCC(c2ccc(F)cc2)c2ccc(F)cc2)CC1	FMDV RLuc inconclusive
CCOC(=O)c1ccc(Oc2nc(C)nc3c2oc2ccccc23)cc1	none
CNc1nc2c(c(=O)n(C)c(=O)n2C)n1CC(O)COc1ccc(OC)cc1 (configuration not stated)	FMDV RLuc 22µM, FMDV antiviral inconclusive
CC(C)NS(=O)(=O)c1ccc(Cl)c(C(=O)NCc2ccc(-c3nc4ccccc4s3)o2)c1	FMDV RLuc 14µM, FMDV antiviral inconclusive
N#Cc1ccc(NCCNC(=O)C2CCCCC2)nc1	FMDV RLuc 32µM, FMDV antiviral inconclusive
Clc1cccc(N2CCN(c3ncnc4c3nc3n4CCCC3)CC2)c1	FMDV RLuc inconclusive
C=CCNc1nc(-c2c(C(=O)OCC)c(C)n(CC)c2C)cs1	none
Cc1ccc(Cl)cc1-n1ncc2c(NC3CCCCCC3)ncnc21	FMDV RLuc 25µM!, FMDV antiviral inconclusive
Cc1cc(N2CCCC2)nc(Nc2ccc(NC(=O)Nc3ccc(Cl)cc3)cc2)n1	none
CC(=O)OC1CC2(O)[C@@H]3CCC4CC(OC5CC(O)C(OC6CC(O)C(OC7CC(O)C(O)C(C)O7)C(C)O6)C(C)O5)CCC4(C)[C@H]3CCC2(C)C1C1=CC(=O)OC1 (some centres not stated)	FMDV RLuc inconclusive, FMDV antiviral 0.63µM
CCNc1nc(SCC(=O)NC(=O)NC(C)C)nc2ccccc12	none
O[C@@H](COc1cccc2ncccc12)CN1CCN(C2c3ccccc3[C@@H]3[C@H](c4ccccc42)C3(F)F)CC1 (some centres not stated)	FMDV RLuc 25µM
CCCc1cc(=O)oc2cc(OCC(=O)OC(C)(C)C)ccc12	none
N#CCCn1c(SCC(=O)Nc2ccc3c(c2)CCC3)nc2ccccc21	none
CCCCOC(=O)c1ccc(NC(=O)c2ccc3c(c2)CCN3S(=O)(=O)c2ccccc2)cc1	none
CCOc1ccc(NC(=O)C(C)Oc2cc(C)cc(C)c2)c2cccnc12 (configuration not stated)	none
Cn1c(=O)c2c(nc(NCc3ccco3)n2Cc2ccccc2)n(C)c1=O	FMDV RLuc inconclusive, FMDV antiviral 16µM
CC(C)=CC(=O)Nc1ccc2c(c1)CCC2	none
Cc1ccc(NC(=O)Cc2ccc(-n3c(C)nc4cccnc43)cc2)c(Cl)c1	FMDV RLuc 10µM, FMDV antiviral 14µM
Cc1cc(N2CCOCC2)nc(N2CCN(C(=O)Nc3ccccc3)CC2)n1	none
NC(N)=NCc1ccc(F)cc1	none
O=C(NC1CCCCC1)C1CCC(Cn2cnnn2)CC1 (configuration not stated)	none
CN(C)CCCNC(=O)c1cc(-c2ccccc2)nc2ccccc12	none
Cc1ccc(C(=O)Nc2nc3cc(NS(=O)(=O)Cc4ccccc4)ccc3s2)cc1	none
CCC(C)NC(=O)N(C)C1CCN(c2ccc(Cl)cc2)CC1 (configuration not stated)	FMDV RLuc 13µM, FMDV antiviral inconclusive
Cn1c(=O)c2c(ncn2Cc2cccc(OCC(F)(F)F)c2)n(C)c1=O	FMDV RLuc 4.5µM, FMDV antiviral 7.1µM
CCNC(=O)CNC(=O)Cn1c(-c2ccccc2)cc2ccccc21	none
CN1CCN(C(=O)CN2C(=O)c3ccccc3C2c2cn(C)c3ccccc23)CC1 (configuration not stated)	none
CCOC(=O)N1CCN(c2ncc3c(n2)CC(c2ccc(OC)c(OC)c2)CC3=O)CC1 (configuration not stated)	none
CCCCCCn1nc(C(=O)Nc2ccc(OC)c(Cl)c2)c2ccccc2c1=O	none
Cc1ccccc1C(=O)Nc1ccc2nc(SCC(=O)N(C)c3ccccc3)sc2c1	none
N=C(N)c1cc(N)cc(C(=N)N)c1	none
